Assay outcomes (PubChem BioAssay)
EPAC2 antag – Validation qHTS for antagonist of cAMP-regulated guanine nucleotide exchange factor 4 (EPAC2); EPAC2 Rap1B BODIPY-GDP exchange, fluorescence; Potency, µM (highest dose often 112 µM), most hits filed as inhibitors; hit rate 1.7% among 16,000; AID 1645886, 2021; also: nearly all actives have a fitted effect of over 40% in size
Target sequence (Q8WZA2 whole entry, looked up): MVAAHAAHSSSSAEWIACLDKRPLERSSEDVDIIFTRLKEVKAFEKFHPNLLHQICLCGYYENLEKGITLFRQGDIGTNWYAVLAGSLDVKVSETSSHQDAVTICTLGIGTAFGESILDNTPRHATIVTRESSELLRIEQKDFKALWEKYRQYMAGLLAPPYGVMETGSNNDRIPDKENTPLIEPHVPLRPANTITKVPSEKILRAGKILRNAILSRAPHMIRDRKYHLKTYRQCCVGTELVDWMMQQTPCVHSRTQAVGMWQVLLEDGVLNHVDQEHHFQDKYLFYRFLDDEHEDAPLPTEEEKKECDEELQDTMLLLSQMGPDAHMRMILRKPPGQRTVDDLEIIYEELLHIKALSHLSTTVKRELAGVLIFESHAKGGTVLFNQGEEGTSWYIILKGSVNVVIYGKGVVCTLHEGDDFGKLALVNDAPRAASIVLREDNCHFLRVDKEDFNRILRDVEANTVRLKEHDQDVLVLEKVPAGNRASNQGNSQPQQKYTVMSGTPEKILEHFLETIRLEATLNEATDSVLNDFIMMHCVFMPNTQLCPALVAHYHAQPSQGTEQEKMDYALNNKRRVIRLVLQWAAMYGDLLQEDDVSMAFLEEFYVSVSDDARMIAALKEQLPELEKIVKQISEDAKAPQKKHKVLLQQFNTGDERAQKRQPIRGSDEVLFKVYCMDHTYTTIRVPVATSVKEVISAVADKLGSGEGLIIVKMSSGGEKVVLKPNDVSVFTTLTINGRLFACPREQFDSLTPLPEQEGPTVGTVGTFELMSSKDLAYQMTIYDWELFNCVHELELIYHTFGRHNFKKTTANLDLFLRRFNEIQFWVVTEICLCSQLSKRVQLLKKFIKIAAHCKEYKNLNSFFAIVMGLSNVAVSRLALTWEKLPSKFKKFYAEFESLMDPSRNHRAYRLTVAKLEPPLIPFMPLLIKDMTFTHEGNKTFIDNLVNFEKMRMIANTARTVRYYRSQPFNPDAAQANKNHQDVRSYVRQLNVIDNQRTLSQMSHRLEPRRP
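Fluorescent exchange read-out: 100 nM EPAC2 with 250 nM RAP1B–BODIPY-GDP and 50 uM GDP; BODIPY-GDP release lowers fluorescence. Read at 480/540 nm every 5 min for 30 min at room temperature; normalized to 6.5 mM cAMP.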
EPAC1 ag val – Validation qHTS for agonist of cAMP-regulated guanine nucleotide exchange factor 3 (EPAC1); EPAC1 Rap1b BODIPY-GDP exchange, fluorescence; AID 1645883, 2021; hit rate 1% among 16,000; Rap guanine nucleotide exchange factor 3 (Homo sapiens), O95398; Potency, µM, actives largely listed as activators; also: nearly all actives have a fitted effect of over 70% in size
Hits are given with their value; 0 = inactive; ? = inconclusive; ! = a repeat was not active; [ ] = dose if it differs, or a comment. Compounds with a hit are over-represented: about 2.9% of the library has one in this group of screens. Calls follow the shape of the dose curve; as a rule, active = well fitted curve in the direction sought with a large enough effect; inconclusive = small, poorly fitted or top-dose-only effect, or another doubt; inactive = no such curve, though single readings can be large; an effect the other way counts as inactive or inconclusive.

SMILES | EPAC2 antag | EPAC1 ag val
Cc1c(C(=O)c2cccc3ccccc23)c2cccc3c2n1[C@H](CN1CCOCC1)CO3 | 0 | ?
c1cc2c(c(N3CCNCC3)c1)OCCO2 | 0 | 0
O=c1[nH]cc(N(CCCl)CCCl)c(=O)[nH]1 | 70.8µM | 0
CCCCCC1C(=O)O[C@H](C)[C@@H](NC(=O)c2cccc(NC=O)c2O)C(=O)OC(C)C1OC(=O)CC(C)C (stereo not given in full) | 56.2µM | 0
CC[C@H](C)[C@H](NC(=O)[C@@H]1CCCN1C(=O)[C@H](CCC(=O)O)NC(=O)[C@@H](NC(=O)[C@H](Cc1ccccc1)NC(=O)[C@@H]1CCCN1C(=O)[C@@H](N)Cc1ccc(O)cc1)C(C)C)C(=O)O | 0[11.4 µM] | 0
O=C1CN=C(c2ccccc2)c2cc(Cl)ccc2N1CC1CC1 | 22.4µM | 0
O=C1OC2(c3cc(Br)c(O)cc3Oc3c2cc(Br)c(O)[c]3[Hg])c2ccccc21 (stereo not given) | 0 | 39.8µM!
O=C(O)COc1ccc(Cl)cc1Cl | 0 | 0
O.O.O.O=C([O-])C(O)C(O)C(=O)[O-].O=C([O-])C(O)C(O)C(=O)[O-].[K+].[K+].[Sb].[Sb] (stereo not given) | 0 | 0
NCC(=O)c1ccc(Cl)c(Cl)c1 | 0 | 0
O=C(Oc1ccccc1)N1CCC[C@@]2(CCN(Cc3cc(C(F)(F)F)cc(C(F)(F)F)c3)C2)C1 | ? | 0
N#CC(C#N)=Cc1cc(O)c(O)c(O)c1 | 89.1µM! | 0
c1ccc(N2CCCC3(CCNCC3)C2)cc1 | 0 | 0
CCCn1c(C)c(C(=O)c2cccc3ccccc23)c2ccccc21 | 20µM | 0
C[C@@H]1O[C@H](C[N+](C)(C)C)C[C@H]1O | 0 | 0
O=C1C=CC(=O)c2c(O)cccc21 | 0 | 0
CCCCCCCCCCCCCCCCOC[C@@H](COP(=O)([O-])OCC[N+](C)(C)C)OC(C)=O | 0[11.4 µM] | 0
COc1ccc(CCN)cc1O | 0 | 0
CC(O)(CS(=O)(=O)c1ccc(F)cc1)C(=O)Nc1ccc(C#N)c(C(F)(F)F)c1 (stereo not given) | 0 | 0
N[C@@H](CCl)C(=O)O | 0 | 0
NCCc1cc(O)c(O)cc1O | 0 | 112µM
CC1(C)S[C@H]2[C@@H](N)C(=O)N2[C@H]1C(=O)O | 0 | 0
O=[N+]([O-])c1ccc(F)c([N+](=O)[O-])c1 | 0 | 0
CC1=NCCc2c1[nH]c1cc(O)ccc21 | 0 | 79.4µM
CN1Cc2ccccc2[C@@H]2c3cccc4[nH]cc(c34)C[C@H]21 | ? | 0
SMILES | EPAC2 antag | EPAC1 ag val
Clc1cccc(SC2CCNCC2)n1 | 0 | 0
Cl.Cl.Cl.Cl.Cl.Cl.N.N.N.N.NNNNN.NNNNN.O.O.[Ru].[Ru].[Ru] | 56.2µM | 0
O=C(O)c1ccccc1-c1c2cc(Br)c(=O)cc-2oc2[c]([Hg])c(O)c(Br)cc12 | 0 | ?
COc1ccc2c3c([nH]c2c1)C(C)=NCC3 | 0 | ?
Oc1c(Cl)c(Cl)c(Cl)c(Cl)c1Cl | 14.1µM | 0
CN1Cc2c(ccc3c2OCO3)C2C(O)Cc3cc4c(cc3C21)OCO4 (stereo not given) | 0 | 0
Oc1cc(Cl)ccc1Oc1ccc(Cl)cc1Cl | 11.2µM! | ?
CCCC[C@H]1C(=O)O[C@H](C)[C@H](NC(=O)c2cccc(NC=O)c2OC)C(=O)O[C@@H](C)[C@@H]1OC(=O)CC(C)C | ? | 0
C[C@@H]1C[C@@H](O)[C@@]2(O)[C@]13CC(=O)OC[C@]2(C)[C@@](C)(O)C(=O)C3 | 0 | 0
NC(Cc1cc(O)c(O)cc1O)C(=O)O (stereo not given) | 12.6µM | 0
COc1ccc(C(=O)O[C@H]2CC[C@@]3(C)C4CCC5[C@]6(O)C[C@H](O)[C@@]7(O)C(CN8C[C@@H](C)CC[C@H]8[C@@]7(C)O)[C@]6(O)C[C@@]53O[C@@]42O)cc1OC (stereo not given in full) | 0 | 0
O=S(=O)(O)C(F)(F)C(F)(F)C(F)(F)C(F)(F)C(F)(F)C(F)(F)C(F)(F)C(F)(F)F | 100µM | 0
CCCCCCC(C)(C)c1ccc([C@@H]2C[C@H](O)CC[C@@H]2CCCO)c(O)c1 | 28.2µM | 0
N#C/C(=C\c1ccc(O)c(O)c1)C(N)=S | ? | 0
CN1CCCC2(CCN(C(=O)c3csnn3)CC2)C1 | 0 | 0
O=C1Nc2ccc(Cl)cc2C(c2ccccc2)=NC1O (stereo not given) | ? | 0
CC1CCC(C(C)C)C(OC(=O)c2ccccc2N)C1 (stereo not given) | ? | 0
